Results reported in the supplement of paper PMC3334620.
Whole data set: some 33,000 sequences, median “E-score (-0.5 to 0.5)” near -0.017, cut for the highest 2% near 0.3. The list comes from a sample in which the highest values are over-represented; it also holds similar and randomly drawn sequences.

The sequences below were run against T1, Sut1 (UniProt P53032) (assay: PBM E-score (8-mer binding enrichment) (E-score (-0.5 to 0.5)); higher = stronger / more preferred TF binding). Conditions: protein concentration: 200 nM; construct: GST-full length.
T1 sequence: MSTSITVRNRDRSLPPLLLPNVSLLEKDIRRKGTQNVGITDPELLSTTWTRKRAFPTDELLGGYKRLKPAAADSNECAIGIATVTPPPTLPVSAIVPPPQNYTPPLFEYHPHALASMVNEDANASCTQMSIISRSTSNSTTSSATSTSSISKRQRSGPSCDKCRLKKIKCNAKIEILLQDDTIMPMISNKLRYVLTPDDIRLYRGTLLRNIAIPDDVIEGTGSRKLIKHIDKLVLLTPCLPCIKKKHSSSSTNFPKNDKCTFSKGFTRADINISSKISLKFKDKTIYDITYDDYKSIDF
Description: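 Universal 'all 10-mer' protein binding microarrays (Agilent AMADID 015681) probed with GST-tagged S. cerevisiae TFs (full-length or DBD) made by in vitro transcription/translation (PURExpress), about 100-200 nM. Bound TF was detected with fluorescent anti-GST. Each ungapped 8-mer (which stands for itself and its reverse complement) is scored by the PBM enrichment score (E-score), a modified Wilcoxon-Mann-Whitney statistic from -0.5 to +0.5, computed with the Universal PBM Analysis Suite. Scale: above 0.35 generally sequence-specific binding.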

Sequence	PBM E-score
CTCGGAAC	0.182
GCCGAGGA	0.1
ACTAAAAA	0.353
ATATCCAA	0.158
ATTGTCCA	-0.0211
GGCCCTCA	-0.279
AACACTCC	0.256
CCCTGGTA	-0.336
GGTACGGA	0.155
CATTCTGA	0.00217
CATTCGGC	-0.0155
AGTCCGGC	0.467
AAAACGCA	-0.0411
GCGGCCGA	-0.139
TATAACAA	0.319
ATGAATAA	0.146
CACCGAGA	-0.0582
CAGCTCCC	-0.181
AGAGTTTA	0.27
AACTTAAG	0.132
TGTTTAAA	0.111
CTAACCTA	0.0178
CCCTCCGA	0.0492
AGTTTATA	0.335
GACGCCTC	-0.125

Sequence	PBM E-score
ACCGTTAG	0.00367
ACTCCGGG	0.491
CCTCCGTA	0.0232
CACTTATA	0.0975
GGGCGAAA	0.0444
ACTCCGCA	0.473
GGAGCGTA	0.0804
ATAAAATG	0.289
TCCAGAGA	-0.187
ACATTAAA	0.259
AAACTGAA	0.171
GAAGCTCA	-0.033
CCTTCGGA	0.32
ACCGGTAA	-0.0335
TTCCGCAA	0.166
ATTTTCGG	0.345
CGCACACA	-0.161
AGTCCGAC	0.477
CAGAGTCA	-0.379
ACAGTGTC	-0.114
GTTTCGGA	0.334
CGGGGCTC	0.0261
ATCCCAAT	0.0805
AAGGAGTG	-0.0821
ACATACTA	0.15

Sequence	PBM E-score
GATGCTCC	0.17
CTCTGGTC	-0.00832
ATTTCCGA	0.231
ACTCGGCT	-0.079
AAATCGGA	0.397
CATTCGGG	-0.0375
GCTACTCC	0.3
TCTCCGCA	0.225
ACTACTCT	-0.0164
TCGAGAAA	0.103
GGTCCGAA	0.437
ATTATTAC	0.278
ATCCGGAC	0.362
GCAATTGC	-0.0673
CTAAGTCC	0.114
AAGAAATG	0.144
CCCAAGGC	-0.0767
ATCTGCAC	-0.145
ACCAAACC	0.0288
CTGAGCTC	0.119
GGAAGTCC	0.159
GGTGCAAA	0.0509
AAGTTATA	0.186
ATTCATAA	0.127
CCGTCCGA	0.0411

Sequence	PBM E-score
CCTCCCGA	-0.289
ACGCTAAC	-0.22
ATCTATAG	0.11
GCTTCGTA	0.0454
GACTCCAA	-0.0971
CTCCGTTA	0.335
TCCGAGGA	0.34
GTATAACA	0.215
CACCGGTC	-0.223
AACGGAGC	0.231
GATTCGGA	0.385
AGGAGGAG	-0.183
CAGCTTGG	0.0282
AGCAAATG	-0.0134
CCCAGCTC	0.03
CGCCCGGC	-0.0194
TCATCGGA	0.395
ATTTTCCG	0.4
ATCCGTTA	0.275
GTCCAAAC	-0.0427
GCGGAGTA	0.458
TCTTCTAA	0.188
ACCTCGGC	0.0761
ATCTCGGA	0.368
AATCCGCG	-0.103

Sequence	PBM E-score
GTCCGTAA	0.342
AGATTTAA	0.00422
AAGCGCAC	0.00639
CCGATAAC	0.18
CGAGTTCA	-0.149
GGGACTAA	-0.0778
AAGCTCTC	-0.127
CACTAATA	0.213
ACACTAGA	0.0902
CCCCCGAG	-0.343
GTCCCAAC	-0.138
AAATATAT	0.365
CTTAAAGC	-0.0652
GCATTAAA	0.0763
AAACCGGA	0.309
ACTAAAAG	0.214
GCCTGGAC	-0.336
AGAACTCG	-0.03
GGGACTTA	-0.0858
CGTCTGTC	-0.213
ATCCGCGA	-0.0287
CACCCCTC	-0.352
ATGCTAGA	0.0093
CGGTTTAC	0.00822
TGGAGAAA	-0.00929

Sequence	PBM E-score
ATCAAGAT	0.158
ACGTTTGA	0.132
ACGTCCGG	0.101
GCGGAGAA	0.279
CATAAAAA	0.161
ACCTGTTC	-0.081
GATTCCGA	0.337
CCGGAAGG	0.169
AGAATACA	0.117
ACACGGAG	0.409
GCCTAGGA	-0.122
AGTCAGCA	-0.0199
AGTCTCTG	-0.12
ATAGTCCG	0.473
GGTTCGGA	0.423
AGTTAGCC	0.177
AGGACTAC	-0.118
TCCGAGCA	0.307
CTGCGGAC	0.165
AGAGTTAC	-0.117
AGGATTTG	0.0444
CGGTGCAA	-0.00847
CTACACCC	-0.286
AGACGGAT	0.0639
CGGAAAGC	0.275

Sequence	PBM E-score
CGAGCCCG	-0.187
ATTCCGCG	0.18
GTAATTCA	0.182
ACTAAAAC	0.159
ATCATTAA	0.305
CGAAGATA	0.132
ACCCGGGC	-0.0147
GTATATAA	0.277
ACTCACAG	0.0594
GTTCCGGA	0.342
AAAATGAT	0.342
ATTTATCA	0.229
CGGCCTGC	-0.186
ATCCGTAA	0.183
AGTGCATG	-0.0963
CTCCGTCA	0.369
GCACCGGA	0.338
GATGCTAA	0.0485
CTTCGGCC	-0.00176
AACTGTCG	0.00476
AAAACTAA	0.353
ATAATATG	0.286
